This passage reports Potency results from PubChem BioAssay (NCATS).

Structures are written as SMILES. Inconclusive results are not listed. Where a call stands in place of a potency, no number is given. Active and inactive are the calls of the source. The call rests on the fitted dose curve; tested in HEK293 reporter line.

A short description of the experiment: qHTS for Inhibitors of the Functional Ribonucleoprotein Complex (vRNP) of Lymphocytic Choriomeningitis Arenaviruses (LCMV): Viability assay - alamar blue signal for LCMV Primary Screen (AID 1347085). Further: nearly all actives have a fitted effect of over 80% in size. The note with it: alamar blue viability counter-screen, LCMV vRNP screen cells; series mostly up to 57.5 µM.
`CC(C)OC(=O)c1ccccc1`: the Potency result is “inactive”.

Take `COC(=O)C1=CO[C@@H](O[C@@H]2O[C@H](CO)[C@@H](O)[C@H](O)[C@H]2O)C2C1CC(O)O[C@H]2C` (some centres not stated): the Potency entry is “inactive”.

Regarding `CC(O)[C@H]1CC[C@H]2[C@@H]3CC[C@H]4C[C@@H](O)CC[C@]4(C)[C@H]3C(=O)C[C@]12C` (some centres not stated), the Potency entry is “inactive”.

With `CC1=CC(=O)O[C@@H]1[C@@]1(C)C[C@H]2OC(=O)C[C@H]3[C@@H](C)C(=O)C(O)=C1[C@@]23CO`, the Potency result is “inactive”.

`O=C1N[C@@H](Cc2c[nH]c3ccccc23)C(=O)N[C@H]1Cc1c[nH]c2ccccc12`: the Potency entry was “inactive”.

In the case of `N#CC(c1ccc(O)cc1)N1CCCCC1` (configuration not stated), the Potency entry was “inactive”.

Take `O=CC(O)C1OC(=O)C(O)C1O` (configuration not stated): the Potency result is “inactive”.

Consider `C/C=C(/C)C(=O)OC1Cc2c(ccc3ccc(=O)oc23)OC1(C)C` (configuration not stated), for which the Potency result was “inactive”.

Regarding `COc1cc2c(c(OC)c1OC)-c1c(cc3c(c1O)OCO3)C[C@@H](C)[C@@H](C)C2`, the Potency result was “inactive”.

In the case of `O=C(/C=C/c1ccc(O)cc1)OCc1occc(=O)c1O[C@@H]1OC(CO)[C@@H](O)[C@H](O)[C@@H]1O` (some centres not stated), the Potency result is “inactive”.

Regarding `C[N+](C)(C)C[C@H](O)CC(=O)[O-]`, the Potency entry is “inactive”.

Turning to `CCCc1ccc(OC)cc1`, the Potency entry is “inactive”.

As for `O=C1c2c(O)cc(O)cc2O[C@@]12c1c(cc(O)c3c1O[C@H](c1ccc(O)cc1)[C@@H](O)C3)O[C@@H]2c1ccc(O)cc1`, the Potency entry was “inactive”.

For the compound `CC(C)c1ccc(C=O)cc1`, the Potency result was “inactive”.

With `CC(=O)C1CCC2C3CCC4=CC(=O)C=CC4(C)C3CCC12C` (configuration not stated), the Potency result is “inactive”.

In the case of `CCCCC(C=O)NC(=O)C(CC(C)C)NC(=O)OCc1ccccc1` (configuration not stated), the Potency entry was “inactive”.

Take `C=CC[C@]12C[C@@H](OC)C(=O)C=C1O[C@@H](c1ccc(OC)c(OC)c1)[C@H]2C`: the Potency entry is “inactive”.
